# High-throughput results deposited in PubChem by several laboratories.
# HSP90 inh: blocks HSP90-mediated luciferase refolding in reticulocyte lysate; Rabbit reticulocyte lysate, luciferase refolding luminescence, 3 h; inhibition, % at 5.6 µM; 290,000 tested, 0.91% active; AID 1789;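 active = inhibition above the screen-wide mean plus 3 SD, computed separately per campaign, cut at about 16% in these data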;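 note: 0% = DMSO wells and 100% = 60 µM geldanamycin wells; inhibitors lower the luminescence because luciferase stays unfolded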
# HSF1 inh: HSF1 inhibition; AID 2098; activity change, negative = inhibition, % at 7.5 µM (by protocol); NIH3T3-HGL HSE-luciferase, MG132-induced, luminescence 8 h; hits give low values; 300,000 tested, 0.77% active;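 active = more than half of replicate wells show activity change below -50%, luminescence cut by over half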;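 note: luciferase reports HSF-1 transcriptional activity via heat shock element; 0% = median of DMSO wells and -100% = zero luminescence signal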
# AHR act: human AHR activation. P35869. AID 2796. 320,000 tested, 2.5% active. activation, % at 5 µM. AHR-responsive luciferase reporter cells, luminescence; in the data active = activation above about 47%;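 note: 0% = vehicle wells and 100% = reference agonist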
# Target sequence (P35869 whole entry, looked up): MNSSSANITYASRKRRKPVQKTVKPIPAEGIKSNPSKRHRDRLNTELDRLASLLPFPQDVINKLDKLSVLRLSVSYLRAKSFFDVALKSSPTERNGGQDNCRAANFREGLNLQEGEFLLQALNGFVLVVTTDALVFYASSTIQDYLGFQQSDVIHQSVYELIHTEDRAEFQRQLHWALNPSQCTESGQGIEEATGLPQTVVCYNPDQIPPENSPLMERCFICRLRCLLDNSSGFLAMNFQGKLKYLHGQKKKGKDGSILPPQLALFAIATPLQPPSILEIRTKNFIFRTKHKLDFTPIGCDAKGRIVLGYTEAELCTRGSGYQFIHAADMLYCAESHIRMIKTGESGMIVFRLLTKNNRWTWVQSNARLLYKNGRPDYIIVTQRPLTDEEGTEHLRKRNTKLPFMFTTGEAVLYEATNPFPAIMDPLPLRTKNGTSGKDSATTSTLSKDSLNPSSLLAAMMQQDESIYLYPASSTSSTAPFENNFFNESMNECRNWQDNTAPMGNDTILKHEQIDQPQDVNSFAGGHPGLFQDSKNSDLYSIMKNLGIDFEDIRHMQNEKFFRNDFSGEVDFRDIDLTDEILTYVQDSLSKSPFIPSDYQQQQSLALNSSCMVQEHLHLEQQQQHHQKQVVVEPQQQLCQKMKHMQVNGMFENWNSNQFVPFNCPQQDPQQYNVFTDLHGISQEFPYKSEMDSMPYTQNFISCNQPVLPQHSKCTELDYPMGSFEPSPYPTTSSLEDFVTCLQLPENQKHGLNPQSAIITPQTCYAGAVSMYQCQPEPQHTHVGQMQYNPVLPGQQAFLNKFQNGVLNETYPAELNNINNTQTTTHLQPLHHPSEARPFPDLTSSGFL
# DAX1 inh: inhibits human nuclear receptor DAX1 | P51843 | HEK293 Gal4-DAX1 luciferase reporter, luminescence | inhibition, % at 6.75 µM | 340,000 tested, 0.99% active;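 active = inhibition above the mean over all tested compounds plus 3 SD, cut at about 4.2% in these data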;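 note: 0% = DAX1-transfected cells with DMSO and 100% = empty-vector control cells with DMSO; inhibition shows as a rise in luminescence from relieved DAX1 repression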
# HSF-1 act: increases HSF-1 driven luciferase reporter signal | NIH3T3-HGL HSF-1 luciferase reporter, MG132, 8 h; 100% = twice DMSO control signal | activation, % at 9 µM | 300,000 tested, 1.7% active;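 active = mean replicate activation of at least 50% with a set share of replicates each reaching 50%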;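 note: 0% = median of the neutral control wells and 100% = twice that signal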
# FXN GAA850 act: increases GAA850 frataxin promoter reporter activity; HEK293 lucGAA850 FXN promoter luciferase reporter, 24 h; percent of 10 µM SAHA response; 360,000 tested, 0.56% active; activation, % at 6 µM;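 active = activation above the average of all compounds screened plus 3 SD, cutoff fixed separately per campaign, cut at about 7.5% in these data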;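 note: 0% = DMSO wells and 100% = 10 µM SAHA wells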
# HSP90 confirm: HSP90 inhibition, confirmation assay. rabbit reticulocyte lysate, luciferase refolding luminescence, 3 h. 2,300 tested, 64% active. inhibition, % at 5.9 µM. shares compounds with HSP90 inh; in the data active = inhibition above about 18%;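 note: 0% = vehicle wells and 100% = reference inhibitor wells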
# luciferase ctr: counter-screen for HSP90 inhibitors: inhibitors of firefly luciferase | purified native firefly luciferase, luminescence | AID 1847 | 2,300 tested, 48% active | shares compounds with HSP90 inh | inhibition, % at 5.9 µM;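 active = inhibition above the mean inhibition of all tested sample wells plus 3 SD, cut at about 10% in these data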;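 note: 0% = DMSO with luciferase and 100% = wells lacking luciferase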
# AHR act confirm: human AHR activation, confirmation; 2,300 tested, 87% active; activation, % at 9 µM; AID 2845; shares compounds with AHR act; human cells, AHR-responsive luciferase reporter, luminescence; in the data active = activation above about 49%;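 note: HepG2 hepatoma cells carrying a DRE-driven firefly luciferase reporter; 0% = vehicle wells and 100% = reference agonist wells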
# PXR counter: activates human PXR in AHR activator counter-screen; shares compounds with AHR act; cell-based PXR reporter, luciferase luminescence; activation, % at 11.6 µM; 2,300 tested, 88% active; AID 434939; in the data active = activation above about 11%;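 note: human hepatoma DPX-2 cells expressing full-length human PXR; 0% = DMSO and 100% = reference agonist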
# * hit, by the source's call; . = not tested or not shown. Rows were chosen to be rich in hits. Some 5.9% of all compounds tested hit in one or more screens of this group.
SMILES,HSP90 inh,HSF1 inh,AHR act,DAX1 inh,HSF-1 act,FXN GAA850 act,HSP90 confirm,luciferase ctr,AHR act confirm,PXR counter
CCc1nnc(NC(=O)CCC(=O)NC2CC2)s1,-1,1,2,1,8,0,.,.,.,.
COc1ccc(/C=C/C(=O)OC2CCCCC2CN(C)C)cc1 (stereo not given),21*,-19,0,4,-19,1,1,-4,.,.
Cc1ccc(-c2cn(-c3ccccc3)c(=S)[nH]2)cc1C,19*,-61*,81*,4,-69,3,27*,15*,12,38*
COc1cc(C2/C(=C(\O)c3ccc4c(c3)CC(C)O4)C(=O)C(=O)N2CC2CCCO2)cc(OC)c1OC (stereo not given),5,-2,.,0,-11,0,.,.,.,.
O=C1c2cc(F)ccc2-n2c1nc1ccccc1c2=O,73*,17,100*,-1,37,0,68*,-5,-16,-17
CNC(=S)N/N=C/c1ccc(-c2cccc(C(=O)O)c2)o1,26*,-60*,2,-3,-66,5,15,0,.,.
Cc1ccc(NC(=O)c2ccccc2Cl)c(Cl)c1,7,21,16,1,4,2,.,.,.,.
CC(C)c1ccc(NC(=S)Nc2cccc3ccccc23)cc1,21*,-68*,90*,0,-72,0,19*,-21,90*,81*
C[C@@H]1COC(=O)[C@@H](CC(=O)OC(C)(C)C)C/C=C\C[C@@H](CC(=O)N[C@H](CO)Cc2ccccc2)C(=O)N1,.,.,0,0,.,0,.,.,.,.
CCN(CC)c1ccc2cc(NC(=O)CCC(=O)O)c(=O)oc2c1,33*,2,-7,-4,20,-17,36*,-31,.,.
COc1cccc(C(=O)Nc2nnc(C(C)C)s2)c1,22*,9,133*,0,25,1,34*,22*,0,28*
COc1ccc(-c2nc3ccccn3c2Cl)cc1,24*,10,41,0,20,3,47*,30*,.,.
C#CCN(C[C@@H]1[C@@H](OC(=O)NCc2ccccc2F)[C@@H](OC(=O)NCc2ccccc2F)CN(C(=O)OC(C)C)N1C(=O)OC(C)C)S(=O)(=O)c1ccc(C)cc1,.,.,.,0,.,-4,.,.,.,.
Cc1ccc(S(=O)(=O)N2CCN(c3nc(CN4CCCC4)nc4sc(C)c(C)c34)CC2)cc1,.,.,-1,1,.,-2,.,.,.,.
Cc1cc(SCC(=O)NCCN2C(=O)CSC2=O)nc2c(C)cccc12,-4,-2,30,-1,3,3,.,.,.,.
C/C(=C\C(=O)c1ccccc1)NNc1nc2ccccc2s1,37*,11,97*,0,25,3,-5,-11,18,54*
CCOC(=O)C1=C(COC(=O)CSc2ccc(C)cc2)NC(=O)NC1C (stereo not given),.,.,1,1,.,-1,.,.,.,.
COc1ccc(-n2c(C)cc(/C=C3\C(=O)NN(c4ccccc4)C3=O)c2C)cc1,-8,7,-1,1,25,4,.,.,.,.
Cc1cc(CC(C)C)n(-c2nc3ccccc3c(=O)n2OCc2ccccc2)n1,18*,-40,87*,0,-44,-3,15,9.5*,99*,74*
N#C/C(=C/c1ccc(Br)o1)C(N)=S,0,-2,17,.,8,.,.,.,.,.
CCC(C)c1ccc(NC(=O)c2ccco2)cc1 (stereo not given),41*,-4,.,-4,8,1,69*,63*,.,.
CC(CC(=O)c1cccs1)CC(=O)c1cccs1,-5,22,1,1,42,6,.,.,.,.
Cc1ccsc1C=Nc1ccc(O)cc1,0,3,0,1,3,1,.,.,.,.
O=C1CCCc2nc3c(cc21)C(O)Oc1c-3ccc2ccccc12 (stereo not given),31*,-3,148*,1,-5,1,38*,-21,13,45*
Cc1c(NC(=O)CCc2ccc(S(=O)(=O)N3CCOCC3)cc2)c(=O)n(-c2ccccc2)n1C,.,.,.,0,.,1,.,.,.,.
SMILES,HSP90 inh,HSF1 inh,AHR act,DAX1 inh,HSF-1 act,FXN GAA850 act,HSP90 confirm,luciferase ctr,AHR act confirm,PXR counter
COc1ccc(C2CC(c3cccs3)=NN2C(=O)CSc2nc3ccccc3s2)cc1 (stereo not given),0,0,41,1,34,-4,.,.,.,.
O=C(c1cc2cc(Br)ccc2o1)N1CCCC1,0,6,-10,1,24,6,.,.,.,.
Clc1ccc(-c2cn3cc(Cl)ccc3n2)cc1,32*,18,87*,0,45,0,55*,54*,124*,19*
N/C(=N\c1nc2ccccc2o1)NC(=O)c1cccc(Cl)c1,2,-3,31,.,0,1,.,.,.,.
O=C(OCC(=O)N1CCCc2ccccc21)c1ccc(S(=O)(=O)C(F)F)cc1,.,-3,3,-2,2,1,.,.,.,.
O=C(Nc1nc2ccc(Cl)cc2s1)c1ccco1,15,10,10,1,27,0,.,.,.,.
c1ccc2nc(-c3nc4ccccc4[nH]3)ccc2c1,26*,8,8,-4,41,-3,72*,62*,.,.
CCOc1ccc(Nc2nc(-c3sc(N)nc3C)cs2)cc1,20*,-3,114*,2,-8,-1,1,-21,112*,17*
Cc1ccccc1Nc1nc(N)nc(COC(=O)c2ccc(O)cc2)n1,-6,1,8,0,5,6,.,.,.,.
c1ccc2c(C3=NNC(=NC4CC4)SC3)c[nH]c2c1,19*,87,97*,0,157*,2,61*,38*,8,11*
O=C(NC12CC3CC(CC(C3)C1)C2)c1ccc(-c2ccccc2Cl)o1,26*,-44,-3,2,-53,3,38*,30*,.,.
O=C(Nc1nc2ccccc2s1)c1ccc(OCC2CCCO2)cc1 (stereo not given),19*,5,112*,-3,13,-2,39*,33*,69*,8
COc1ccc(CCN(/C=C2\Sc3ccccc3C2=O)C(C)=O)cc1OC,25*,-3,17,.,13,3,1,-5,.,.
COC(=O)c1cccc(NC(=O)c2cccc(-n3cnnn3)c2)c1,.,.,.,-1,.,-1,.,.,.,.
Cc1nn(CC(=O)NC(C)c2ccccc2)c(C)c1[N+](=O)[O-] (stereo not given),-3,1,1,0,20,0,.,.,.,.
Nc1nc(NCC2CCCO2)nc(Nc2ccccc2)c1[N+](=O)[O-] (stereo not given),-1,-2,3,-1,-13,0,.,.,.,.
N/C(=N\OC(=O)c1cccc(Br)c1)c1ccccn1,42*,8,99*,-3,2,-2,26*,74*,95*,4
